Source: PubChem BioAssay AID1963822 (ICCB-Longwood Screening Facility, Harvard Medical School, 2024)
Among all 55,000 compounds or so, about 90 (0.2%) were called active. No rule for the calls is given here. Only a selection was taken, and actives are over-represented in it overall.

Assay: growth inhibitors of anaerobic choline-fed gram-negatives, minimal medium, absorbance (AID 1963822)
Settings: Gram-negative bacterium anaerobic choline minimal medium
[1] = measured here: choline growth z-score, timepoint 1, stronger effect = lower value

| SMILES | z-score (stronger effect = lower value) | z-score [1] |
| --- | --- | --- |
| O=C(CN(Cc1ccccc1)S(=O)(=O)c1ccc(Br)cc1)N1CCN(c2ccc(F)cc2)CC1 | 0.95 (inactive) | 0.76 |
| COc1ccc(NC(=O)N2CCN(C)c3ncccc32)cc1 | -0.52 (inactive) | -1.12 |
| CCC(C(=O)Nc1ccccc1OC)n1nc(-c2ccccc2)ccc1=O (centres undefined) | 0.41 (inactive) | -0.44 |
| Cn1c(=O)c2[nH]c(-c3ccncc3)nc2n(C)c1=O | -1.62 (inactive) | -1.51 |
| O=C(Nc1ccc(Br)cc1F)N1CCN(c2cc(-c3ccccc3)ncn2)CC1 | -1.08 (inactive) | -1.03 |
| O=S(=O)(c1ccc2c(c1)CCCC2)N1CCC2(CC1)Nc1cc(F)ccc1-n1cccc12 | -0.8 (inactive) | -0.36 |
| COc1ccc(-c2nc(SCC(=O)Oc3ccc(C)cc3C)n3[nH]c(=O)cc3n2)cc1 | -0.54 (inactive) | -0.44 |
| COC(=O)CC1=CC(=O)N(CC(=O)Nc2ccc(C)cc2Br)c2ccccc2N1 | 0.27 (inactive) | 0.25 |
| CCCN(CCC)CCNc1cc(C)nc2c(-c3ccccc3OC)c(C)nn12 | 1.1 (inactive) | -0.02 |
| Cc1cccc(-c2nn3c(=O)cc(CN4CCN(C(=O)c5cccc(Br)c5)CC4)nc3s2)c1 | 0.88 (inactive) | 0.71 |
| Cc1cccc(C2C3=C(CC(c4ccccc4)CC3=O)Nc3onc(C)c32)c1 (centres undefined) | 1.84 (inactive) | 1.45 |
| Cc1ccc2c(Cl)c(C(=O)Nc3onc4c3CCCC4)sc2c1 | 0.44 (inactive) | 0.27 |
| Cn1c(=O)oc2cc(S(=O)(=O)N3CCC4(CC3)Nc3cc(F)ccc3-n3cccc34)ccc21 | -0.55 (inactive) | 0.11 |
| CCOc1ccc(N(Cc2nc3nc(C)cc(C)n3n2)C(=O)CC(C)C)cc1 | -0.89 (inactive) | -1.11 |
| CCOC(=O)CC1=CC(SCC(=O)c2cc(C)ccc2C)=Nc2ccccc2N1 | 0.16 (inactive) | 0.19 |
| COc1ccc(OC)c(CNC(=O)C2CCCN(c3ncnc4c3oc3ccccc34)C2)c1 (centres undefined) | -0.39 (inactive) | -0.94 |
| COc1cccc(N2C(=O)c3cc(C)nn3CC2(C)C(=O)NCc2ccccc2)c1 (centres undefined) | 0.09 (inactive) | -0.96 |
| O=C(Cn1c(=O)c(=O)n(Cc2ccncc2)c2ncccc21)NCCN1CCCCC1 | 1.65 (inactive) | 0.64 |
| CC(C)n1cnc(S(=O)(=O)N2CCC(C(=O)N3CCCC3)CC2)c1 | 0.57 (inactive) | -0.23 |
| O=S(=O)(c1ccccc1F)N1CCN(c2ncnc3c2nnn3-c2ccccc2)CC1 | 1.03 (inactive) | 0.86 |
| CC(=O)N1CCCN(S(C)(=O)=O)CC1 | 0.45 (inactive) | 1.28 |
| O=C(Cn1cccc1-c1nc(-c2ccc(Cl)cc2)cs1)NCc1ccc2c(c1)OCO2 | 0.32 (inactive) | -0.44 |
